# Laboratory results published in article PMC5540273 (PLoS ONE, 2017).
# Tests used:
# Conditions in all cases: concentration: 1 μM, replicates: in singlicate; n = 1
# PIM1 = tested on: PIM1
# PIM2 = tested on: PIM2
# PIM3 = tested on: PIM3
# PIP5K1A = tested on: PIP5K1A
# PIP5K1C = tested on: PIP5K1C
# PIP5K2B = tested on: PIP5K2B
# PIP5K2C = tested on: T1, PIP5K2C
# T1 construct: gene PIP4K2C
# PKAC-alpha = tested on: T2, PKAC-alpha
# T2 construct: gene PRKACA
# PKAC-beta = tested on: T3, PKAC-beta
# T3 construct: gene PRKACB
# PKMYT1 = tested on: PKMYT1
# PKN1 = tested on: PKN1
# PKN2 = tested on: PKN2
# PLK1 = tested on: PLK1
# PLK2 = tested on: PLK2
# PLK3 = tested on: PLK3
# PLK4 = tested on: PLK4
# PRKCD = tested on: PRKCD
# PRKCE = tested on: PRKCE
# PRKCH = tested on: PRKCH
# PRKCI = tested on: PRKCI
# 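Also: KINOMEscan kinase panel screen.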
Structure (SMILES),%Inh (PIM1) [%],%Inh (PIM2) [%],%Inh (PIM3) [%],%Inh (PIP5K1A) [%],%Inh (PIP5K1C) [%],%Inh (PIP5K2B) [%],%Inh (PIP5K2C) [%],%Inh (PKAC-alpha) [%],%Inh (PKAC-beta) [%],%Inh (PKMYT1) [%],%Inh (PKN1) [%],%Inh (PKN2) [%],%Inh (PLK1) [%],%Inh (PLK2) [%],%Inh (PLK3) [%],%Inh (PLK4) [%],%Inh (PRKCD) [%],%Inh (PRKCE) [%],%Inh (PRKCH) [%],%Inh (PRKCI) [%]
O=C(Nc1ccc2c(c1)OCO2)NC1CCN(c2ccnc(Nc3ccc(F)cc3)n2)C1 (centres unmarked) [GSK1379724],0,0,0,34,32,13,23,0,0,15,4,0,0,0,0,0,0,7,0,0
Cc1cccc(-c2nc(C)cc(Nc3ccncc3)n2)n1 [GSK257997],19,0,37,0,39,7,0,3,17,12,0,0,5,0,0,1,15,0,5,12
Cc1c(Cn2ccn3c(=O)cc(N4CCOCC4)nc23)cccc1C(F)(F)F [GSK2289044],0,0,4,0,10,15,0,11,0,0,20,5,0,0,0,0,0,0,8,0
Cc1cc(NCC(c2ccccc2)c2ccccc2)nc(NCc2ccc(C(F)(F)F)cc2)n1 [GW497681],12,0,0,0,53,8,0,0,0,0,0,0,0,0,0,3,0,0,0,2
CC(C)(C)c1ccc(C(=O)Nc2cn3cc(-c4cccnc4)ccc3n2)cc1,32,12,44,0,17,18,53,13,33,19,25,22,0,16,24,15,36,4,0,26
Cc1cc(-c2ccc3c(c2)CC[C@@H](N[C@@H](C)c2ccccc2)C3)cnc1N.Cl [GW412617],11,0,0,0,34,14,0,0,9,0,8,0,16,0,0,0,7,0,17,0
Cc1cccc(-c2nc(-c3ccc(S(C)(=O)=O)cc3)sc2-c2ccnc(NCCc3ccccc3)c2)c1,0,9,0,2,17,22,7,0,17,0,6,13,0,5,0,7,8,0,14,6
Cn1ccc2ncnc(Oc3cccc(C(=O)Nc4ccccc4)c3)c21,1,0,14,0,0,17,8,8,0,16,0,0,0,0,0,2,2,0,0,0
O=C(Nc1n[nH]c2nc(-c3nccs3)c(Br)cc12)C1CCCC1 [SB-742609],0,0,0,0,36,0,0,0,0,14,0,0,0,0,0,0,5,0,2,12
Nc1nc(-c2nccs2)c(-c2ccnc3ccccc23)s1 [GW693542],9,0,0,0,45,0,28,0,13,0,6,2,0,0,0,0,1,8,16,30
